Measured values from PubChem BioAssay (NCATS).
Records with an inconclusive call do not appear. Calls of active or inactive are those of the source. Unless noted, calls follow the shape of the dose curve; as a rule, active = well fitted curve in the direction sought with a large enough effect; inconclusive = small, poorly fitted or top-dose-only effect, or another doubt; inactive = no such curve, though single readings can be large; an effect the other way counts as inactive or inconclusive.

How the values were obtained:
[1] = Cytometric Cell-Based qHTS for Inhibitors of the mTORC1 Signaling Pathway in MEF (Tsc2-/-, p53-/-) Cells (AID 2660);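 also: percent of cells above a phospho-rpS6 to PI ratio cutoff in each well; series mostly up to about 38 µM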
Method in brief: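 Tsc2-/-, p53-/- MEFs (empty vector) exposed to compound 24 h at 37 C, fixed, stained with Alexa-488 anti-phospho-rpS6 Ser235/236 and propidium iodide. Acumen laser scanning; phospho-S6/PI ratio thresholded against 7.5 nM rapamycin, reported as % positive cells.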

[2] = High Content Imaging Cell-Based qHTS for Inhibitors of the mTORC1 Signaling Pathway in MEF (Tsc2-/-, p53-/-) Cells (AID 2666);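 also: percent of cells scored positive for phospho-rpS6 Ser235/236 immunostaining by imaging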
Method in brief: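 Tsc2-/-, p53-/- MEFs (empty-vector stable) grown in DMEM + 10% FBS were exposed to compounds for 24 hrs at 37 degree Celsius, fixed, and stained with Alexa-488 anti-phospho-rpS6 Ser235/236 plus Hoechst. Imaging gave the percentage of positive cells per well.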

[3] = High Content Imaging Cell-Based qHTS for Inhibitors of the mTORC1 Signaling Pathway in MEF Cells (AID 2667);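 also: Tsc2-/- p53-/- MEFs stably re-expressing wild-type Tsc2 exposed 24 h; series mostly up to about 38 µM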
Method in brief: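 Tsc2-/-, p53-/- MEFs stably re-expressing WT Tsc2, grown in DMEM + 10% FBS, were treated with compounds for 24 hrs at 37 degree Celsius, fixed, and stained with Alexa-488 phospho-rpS6 Ser235/236 antibody plus Hoechst; results given as % positive cells.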

[4] = Cytometry Cell-Based qHTS for Inhibitors of the mTORC1 Signaling Pathway in MEF cells (AID 2668);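 also: Tsc2-/- p53-/- mouse embryonic fibroblasts stably re-expressing wild-type Tsc2; percent cells positive for phospho-rpS6 Ser235/236 relative to propidium iodide stain; series mostly up to about 38 µM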
Method in brief: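 WT MEFs (Tsc2-/-, p53-/- stably re-expressing WT Tsc2) in DMEM + 10% FBS received compounds 24 hrs after plating, for 24 hrs at 37 degree Celsius. Fixed cells stained with Alexa-488 anti-phospho-rpS6 Ser235/236 and propidium iodide; laser-scanning cytometry read-out.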

[5] = target: Ubiquitin carboxyl-terminal hydrolase 2 (Homo sapiens) (UniProt O75604); assay: qHTS Validation Assay for Inhibitors of Ubiquitin-specific Protease USP2a Using CHOP2 as the Reporter (AID 463106)
Ubiquitin carboxyl-terminal hydrolase 2 (Homo sapiens), sequence (O75604 whole entry, looked up): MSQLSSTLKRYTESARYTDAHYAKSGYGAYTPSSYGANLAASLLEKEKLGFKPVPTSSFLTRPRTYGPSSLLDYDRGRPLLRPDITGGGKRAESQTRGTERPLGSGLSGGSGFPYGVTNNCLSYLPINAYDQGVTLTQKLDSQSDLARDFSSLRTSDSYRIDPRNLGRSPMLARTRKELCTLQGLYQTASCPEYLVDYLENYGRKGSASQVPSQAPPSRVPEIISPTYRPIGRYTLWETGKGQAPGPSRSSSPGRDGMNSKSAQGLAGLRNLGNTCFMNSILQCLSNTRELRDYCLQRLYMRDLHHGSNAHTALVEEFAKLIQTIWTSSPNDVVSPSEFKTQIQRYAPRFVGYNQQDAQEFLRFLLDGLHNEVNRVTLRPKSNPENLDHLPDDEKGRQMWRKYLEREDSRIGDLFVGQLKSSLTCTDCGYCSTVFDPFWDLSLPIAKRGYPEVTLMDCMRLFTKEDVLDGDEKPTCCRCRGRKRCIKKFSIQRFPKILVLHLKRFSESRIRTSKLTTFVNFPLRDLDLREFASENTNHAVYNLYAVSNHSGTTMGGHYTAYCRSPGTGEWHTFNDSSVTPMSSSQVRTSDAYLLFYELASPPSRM
Method in brief: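 Readout was coupled fluorescence (Ex 485/Em 531 nm), read 60 min after adding 25 nM final Ub-CHOP2 and 25 nM reporter substrate. Beforehand, 10 nM final USP2 core had 30 min at RT with compound in pH 8.0 buffer. Curves were fitted after normalization to NEM and flagged for artifacts using time-zero reads.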

[6] = target: DNA polymerase III PolC-type (Bacillus subtilis (strain 168)) (UniProt P13267); assay: qHTS Validation Assay for the Inhibitors of DNA Replication in Gram-Positive Bacteria (AID 485295);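 also: PicoGreen fluorescence of double-stranded DNA made on primed circular M13 template; series mostly up to about 57 µM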
DNA polymerase III PolC-type (Bacillus subtilis (strain 168)), sequence (P13267 whole entry, looked up): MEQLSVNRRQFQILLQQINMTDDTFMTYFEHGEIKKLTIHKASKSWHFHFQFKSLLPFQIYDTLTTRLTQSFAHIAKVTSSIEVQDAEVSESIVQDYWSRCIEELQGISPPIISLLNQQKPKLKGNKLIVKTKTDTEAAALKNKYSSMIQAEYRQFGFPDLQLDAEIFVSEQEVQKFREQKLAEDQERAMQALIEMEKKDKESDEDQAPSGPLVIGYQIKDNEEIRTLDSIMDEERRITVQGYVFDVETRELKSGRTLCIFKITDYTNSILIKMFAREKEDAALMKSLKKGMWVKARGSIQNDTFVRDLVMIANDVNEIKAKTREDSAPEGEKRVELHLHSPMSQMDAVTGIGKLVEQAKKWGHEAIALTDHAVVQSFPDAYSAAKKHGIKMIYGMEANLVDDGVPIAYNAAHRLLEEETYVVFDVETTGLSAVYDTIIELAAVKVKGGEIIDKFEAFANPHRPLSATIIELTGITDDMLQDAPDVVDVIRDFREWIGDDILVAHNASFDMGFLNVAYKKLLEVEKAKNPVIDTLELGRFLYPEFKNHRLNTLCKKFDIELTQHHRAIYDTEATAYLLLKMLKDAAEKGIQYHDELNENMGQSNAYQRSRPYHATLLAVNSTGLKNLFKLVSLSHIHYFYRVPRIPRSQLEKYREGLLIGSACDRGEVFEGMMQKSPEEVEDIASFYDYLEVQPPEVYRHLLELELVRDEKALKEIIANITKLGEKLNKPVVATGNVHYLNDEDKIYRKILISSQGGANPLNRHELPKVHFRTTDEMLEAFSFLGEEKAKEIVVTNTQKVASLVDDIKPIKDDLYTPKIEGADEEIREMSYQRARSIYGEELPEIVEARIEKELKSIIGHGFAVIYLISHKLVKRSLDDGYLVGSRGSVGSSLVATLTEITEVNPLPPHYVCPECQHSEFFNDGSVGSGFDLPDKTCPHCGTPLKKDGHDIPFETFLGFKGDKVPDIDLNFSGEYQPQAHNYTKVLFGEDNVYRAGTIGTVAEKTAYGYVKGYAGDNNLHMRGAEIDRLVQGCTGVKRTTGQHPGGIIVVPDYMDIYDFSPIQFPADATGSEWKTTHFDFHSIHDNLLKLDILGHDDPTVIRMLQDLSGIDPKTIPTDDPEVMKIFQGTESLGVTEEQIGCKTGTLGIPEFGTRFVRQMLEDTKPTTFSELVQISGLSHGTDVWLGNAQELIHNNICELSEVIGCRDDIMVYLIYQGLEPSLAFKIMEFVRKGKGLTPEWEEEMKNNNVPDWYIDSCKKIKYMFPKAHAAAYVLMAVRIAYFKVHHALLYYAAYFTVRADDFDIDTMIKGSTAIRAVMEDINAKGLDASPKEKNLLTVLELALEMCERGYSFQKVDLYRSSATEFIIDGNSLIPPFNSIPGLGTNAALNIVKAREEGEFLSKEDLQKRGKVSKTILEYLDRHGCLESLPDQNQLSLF
Method in brief: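 Reconstituted B. subtilis holoenzyme (Pol III, beta clamp, SSB, primase) was preincubated with compound at room temperature, then given single-stranded circular M13Gori plus dNTPs and NTPs. EDTA-containing PicoGreen stopped the reaction, and dsDNA product was read by fluorescence.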

[7] = target: Tumor susceptibility gene 101 protein (Homo sapiens) (UniProt Q99816); assay: qHTS Validation Assay for Iinhibitors of HIV-1 Budding by Blocking the Interaction of PTAP/TSG101 (AID 485342; calls by dose curve)
Tumor susceptibility gene 101 protein (Homo sapiens), sequence (Q99816 whole entry, looked up, the tested form may be a part): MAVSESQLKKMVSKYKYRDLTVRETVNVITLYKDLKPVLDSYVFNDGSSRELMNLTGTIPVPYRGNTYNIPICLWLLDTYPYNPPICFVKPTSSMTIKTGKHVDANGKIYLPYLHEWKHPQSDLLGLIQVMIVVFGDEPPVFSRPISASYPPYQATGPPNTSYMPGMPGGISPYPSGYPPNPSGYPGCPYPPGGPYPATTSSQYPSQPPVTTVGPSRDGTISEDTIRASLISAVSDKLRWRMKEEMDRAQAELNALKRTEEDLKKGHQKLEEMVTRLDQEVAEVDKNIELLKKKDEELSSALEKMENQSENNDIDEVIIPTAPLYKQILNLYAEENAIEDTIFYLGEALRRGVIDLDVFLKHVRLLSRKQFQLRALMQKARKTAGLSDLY
Method in brief: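 Tsg101 binding domain (10 uM final) in pH 7.5 HEPES/NaCl/Tween 20/EDTA/TCEP buffer was mixed with pin-transferred compounds, then FITC-labeled PTAP peptide (50 nM final) was added; after 20 min at r.t., fluorescence polarization was read.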

[8] = qHTS Validation Assay to Find Inhibitors of Chronic Active B-Cell Receptor Signaling (AID 485345; active = well fitted curve in the direction sought with a large enough effect in the main read-out, with a control signal flat, not every such curve was filed as active)
Method in brief: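 Read-out: ratio of filter-corrected green (IkappaBalpha fusion) to red (native) luciferase signal in doxycycline-induced TMD8 cells after 4 h at 37C. Titration spanned 46 uM–3 nM; Data were normalised to basal cells and 10 uM MG-132 wells.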

[9] = target: Beta-2 adrenergic receptor (Homo sapiens) (UniProt P07550); assay: qHTS validation assay of beta-arrestin-biased ligands of beta2-adrenergic receptor (AID 485366)
Beta-2 adrenergic receptor (Homo sapiens), sequence (P07550 whole entry, looked up): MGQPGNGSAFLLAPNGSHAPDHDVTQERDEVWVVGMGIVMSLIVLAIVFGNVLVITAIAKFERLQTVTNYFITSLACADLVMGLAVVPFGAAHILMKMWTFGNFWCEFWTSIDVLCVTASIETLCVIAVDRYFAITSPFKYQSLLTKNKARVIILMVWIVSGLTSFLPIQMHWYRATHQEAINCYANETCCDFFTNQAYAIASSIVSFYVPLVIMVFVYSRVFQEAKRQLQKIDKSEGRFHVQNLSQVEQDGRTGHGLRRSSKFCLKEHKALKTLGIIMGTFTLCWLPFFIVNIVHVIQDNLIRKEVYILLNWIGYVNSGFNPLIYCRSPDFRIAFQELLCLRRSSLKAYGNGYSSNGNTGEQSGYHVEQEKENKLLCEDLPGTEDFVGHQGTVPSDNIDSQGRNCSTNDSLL
Method in brief: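 qHTS, Tango cells, 1500 cells/well, DMEM + 1% FBS. Cpd 18 hr at 37 degrees C. Luciferin/ATP/CoA detection mix, 15 min RT, luminescence read. %Activity from corrected signal; CRC fit, curve class.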

[10] = target: Ferritin light chain (Equus caballus) (UniProt P02791); assay: qHTS Validation Assay for Identification of Novel General Anesthetics (AID 2323); also: series mostly up to about 77 µM
Method in brief: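 Competitive displacement of profluorescent 1-aminoanthracene (1-AMA, 50% saturated solution in PBS) from 10 uM horse-spleen apoferritin. Compounds incubated 10 min at room temperature; fluorescence read at 380 nm excitation/535 nm emission, normalized to free 1-AMA and complex, fitted with four-parameter Hill equation.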

[11] = Quantitative high throughput screen for delayed death inhibitors of the malarial parasite plastid, 96 hour incubation (AID 488745); also: nearly all actives have a fitted effect of over 70% in size; also: potency is read from the fitted curve at half-maximal effect
Method in brief: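 Readout is firefly luciferase luminescence from an integrated reporter in P. falciparum; lower signal marks inhibited growth. Cultures at 2% hematocrit and 0.1% parasitemia were treated with compound across two generations (96 h, 37 C, 5% CO2).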

[12] = target: ATP-dependent DNA helicase Q1 (Homo sapiens) (UniProt P46063); assay: qHTS Validation Assay for Inhibitors of RecQ-Like Dna Helicase 1 (RECQ1) (AID 2353)
ATP-dependent DNA helicase Q1 (Homo sapiens), sequence (P46063 whole entry, looked up): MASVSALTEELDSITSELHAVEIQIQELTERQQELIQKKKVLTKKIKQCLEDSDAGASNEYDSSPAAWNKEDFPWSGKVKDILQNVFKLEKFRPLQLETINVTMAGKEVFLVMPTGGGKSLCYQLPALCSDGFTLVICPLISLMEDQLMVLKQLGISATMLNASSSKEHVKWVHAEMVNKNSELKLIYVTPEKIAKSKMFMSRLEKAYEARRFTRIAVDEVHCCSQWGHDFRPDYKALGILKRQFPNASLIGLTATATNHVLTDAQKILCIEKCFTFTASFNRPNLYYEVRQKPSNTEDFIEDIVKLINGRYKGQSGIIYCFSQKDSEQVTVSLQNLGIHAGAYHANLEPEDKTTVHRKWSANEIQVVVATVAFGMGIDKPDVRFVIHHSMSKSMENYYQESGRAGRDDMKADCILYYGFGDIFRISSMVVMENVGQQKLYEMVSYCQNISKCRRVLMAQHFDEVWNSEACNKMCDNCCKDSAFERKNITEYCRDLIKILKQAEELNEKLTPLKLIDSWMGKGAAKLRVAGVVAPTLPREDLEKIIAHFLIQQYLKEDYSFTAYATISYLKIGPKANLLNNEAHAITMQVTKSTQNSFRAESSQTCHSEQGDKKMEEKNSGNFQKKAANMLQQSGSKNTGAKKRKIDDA
Method in brief: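 RECQ1T1 50 nM; forked duplex (20 bp + 30-nt ss tails) 200 nM, ATP 2 mM final; pH 8.0, 2 mM MgCl2, 2.5 ug/ml poly(dI-dC); 15 min compound preincubation; discontinuous kinetic read over 2 h at RT.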

[13] = Validation screen for small molecules that induce DNA re-replication in MCF 10A normal breast cells (AID 463097); also: nearly all actives have a fitted effect of over 60% in size; also: potency is read from the fitted curve at half-maximal effect
Method in brief: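 Readout: Hoechst nuclear fluorescence intensity, 405 ex / 500-530 em, by scanning plate imager; re-replication scored as increase in nuclei with elevated DNA content. Cells exposed to compound 48 hr, 37 C, 5% CO2 beforehand.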

[14] = Quantitative high throughput screen for delayed death inhibitors of the malarial parasite plastid, 48 hour incubation (AID 488752); also: nearly all actives have a fitted effect of over 65% in size; also: potency is read from the fitted curve at half-maximal effect
Method in brief: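 First, compound was pinned into RPMI 1640 medium containing 0.5% Albumax. Next, reporter-parasite-infected erythrocytes were added to 2% hematocrit and 0.1% parasitemia. After 48 h at 37 C under 5% CO2, luciferase detection reagent was added and luminescence read.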

[15] = target: ATP-dependent 6-phosphofructokinase (Trypanosoma brucei brucei) (UniProt O15648); assay: qHTS Validation Assay to Find Inhibitors of T. brucei phosphofructokinase (AID 485368); also: potency is read from the fitted curve at half-maximal effect
Method in brief: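 Luminescent ADP detection measures PFK turnover of fructose-6-phosphate (0.5 mM) with ATP (0.1 mM) at pH 8.0. Reaction runs 45 min at room temperature with 1.25 nM enzyme; inhibitors tested as titrations up to 57 uM.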

[16] = target: RecQ-like DNA helicase BLM (Homo sapiens) (UniProt P54132); assay: qHTS Validation Assay for Inhibitors of Bloom's syndrome helicase (BLM) (AID 2364)
RecQ-like DNA helicase BLM (Homo sapiens), sequence (P54132 whole entry, looked up): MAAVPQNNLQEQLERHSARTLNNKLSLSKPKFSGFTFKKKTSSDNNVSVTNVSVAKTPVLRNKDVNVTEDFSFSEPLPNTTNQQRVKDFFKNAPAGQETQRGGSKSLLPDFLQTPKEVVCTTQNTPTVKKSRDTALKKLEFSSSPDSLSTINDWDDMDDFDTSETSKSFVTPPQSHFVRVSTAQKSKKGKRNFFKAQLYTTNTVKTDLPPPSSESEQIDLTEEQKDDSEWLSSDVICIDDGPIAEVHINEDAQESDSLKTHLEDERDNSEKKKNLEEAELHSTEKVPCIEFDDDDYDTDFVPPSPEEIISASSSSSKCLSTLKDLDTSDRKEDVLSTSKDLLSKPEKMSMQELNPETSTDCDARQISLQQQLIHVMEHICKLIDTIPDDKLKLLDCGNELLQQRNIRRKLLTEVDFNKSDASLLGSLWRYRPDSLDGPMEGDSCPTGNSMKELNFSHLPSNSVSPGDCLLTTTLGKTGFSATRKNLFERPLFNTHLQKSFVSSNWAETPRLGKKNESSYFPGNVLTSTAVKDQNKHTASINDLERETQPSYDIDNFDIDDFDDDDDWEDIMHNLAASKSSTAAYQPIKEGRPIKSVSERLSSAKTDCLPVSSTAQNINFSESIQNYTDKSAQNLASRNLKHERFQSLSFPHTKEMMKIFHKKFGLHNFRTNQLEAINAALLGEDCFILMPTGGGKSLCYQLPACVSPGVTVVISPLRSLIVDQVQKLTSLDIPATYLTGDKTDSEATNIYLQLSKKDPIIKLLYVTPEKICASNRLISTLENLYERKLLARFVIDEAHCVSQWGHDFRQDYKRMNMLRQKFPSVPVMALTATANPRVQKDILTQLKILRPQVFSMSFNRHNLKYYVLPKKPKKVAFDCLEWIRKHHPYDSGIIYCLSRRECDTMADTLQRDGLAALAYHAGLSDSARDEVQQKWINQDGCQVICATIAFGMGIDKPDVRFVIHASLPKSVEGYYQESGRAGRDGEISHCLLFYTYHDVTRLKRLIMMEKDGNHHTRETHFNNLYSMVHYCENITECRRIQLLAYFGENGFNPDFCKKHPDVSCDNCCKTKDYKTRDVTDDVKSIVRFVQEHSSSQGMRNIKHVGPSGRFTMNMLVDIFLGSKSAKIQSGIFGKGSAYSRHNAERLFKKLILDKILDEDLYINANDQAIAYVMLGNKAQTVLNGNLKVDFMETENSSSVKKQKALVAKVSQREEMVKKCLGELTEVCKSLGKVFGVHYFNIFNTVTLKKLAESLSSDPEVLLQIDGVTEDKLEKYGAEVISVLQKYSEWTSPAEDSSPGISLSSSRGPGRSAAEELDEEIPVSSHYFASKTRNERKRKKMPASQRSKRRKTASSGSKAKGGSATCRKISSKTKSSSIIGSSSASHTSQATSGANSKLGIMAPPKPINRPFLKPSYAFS
Method in brief: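 Forked 20-bp duplex substrate (200 nM, TAMRA/BHQ-2) plus 2 mM ATP added after 15 min compound preincubation with 50 nM enzyme, pH 8.0, poly(dI-dC) 2.5 ug/ml. Strand separation followed by fluorescence (525/598 nm) over 2 h, normalized to enzyme-free and DMSO controls.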

Measured: Potency

O=C(c1ccc(OCCCc2cnc[nH]2)cc1)C1CC1
inactive: [1] | [2] | [3] | [4] | [5] | [6] | [7] | [8] | [9]

Oc1ccccc1O
inactive: [10] | [2] | [5] | [6] | [7] | [9] | [11]

Oc1ccc(C2CNCc3sccc32)cc1O (stereo unspecified)
not listed: [10] | [11] | [15] | [16]
inactive: all other assays above

COc1cc(OC)c(/C=C2/C(=O)Nc3ccccc32)c(OC)c1
not listed: [1] | [8] | [10] | [13] | [15] | [16]
inactive: all other assays above

N[C@@H](CC(=O)O)C(=O)O
not listed: [5] | [6] | [7] | [9] | [10] | [16]
inactive: all other assays above

O=C(c1cc(O)c(O)c([N+](=O)[O-])c1)c1ccccc1F
inactive: [12] | [2] | [3] | [4] | [7] | [8] | [11] | [14]

Nc1nc(Cl)nc2c1ncn2[C@@H]1O[C@H](COP(=O)(O)OP(=O)(O)OP(=O)(O)O)[C@@H](O)[C@H]1O
inactive: [1] | [2] | [3] | [4] | [5] | [6] | [7]

COC(=O)c1c(C)[nH]c(C)c1C(=O)c1ccccc1Cc1ccccc1
inactive: [1] | [2] | [3] | [4] | [13] | [6] | [7] | [9]
active: [11] 11.7 µM | [14] 9.28 µM

C#CCN1C(C)=C(C(=O)OC)C(c2cccc([N+](=O)[O-])c2)C(C(=O)OCC)=C1C (stereo unspecified)
active: [11] 8.28 µM | [14] 11.7 µM
not listed: [7] | [8] | [10] | [13] | [16]
inactive: all other assays above

CNc1ncnc2c1ncn2[C@@H]1O[C@H](CO)[C@@H](O)[C@H]1O
inactive: [1] | [2] | [3] | [4] | [5]

NC[C@@H]1O[C@H](C23CC4CC(CC(C4)C2)C3)Cc2c1ccc(O)c2O
active: [11] 3.29 µM | [14] 3.7 µM
inactive: [12] | [16] | [2] | [5] | [6] | [7] | [9]

CO/S(=N\S(=O)(=O)c1ccc(Cl)cc1)c1ccc([N+](=O)[O-])cc1 (stereo unspecified)
inactive: [1] | [2] | [3] | [4] | [5] | [6] | [7] | [8] | [9]

O=c1[nH]c2cc(C(F)(F)F)ccc2n1-c1cc(C(F)(F)F)ccc1O
inactive: [12] | [1] | [2] | [3] | [4] | [13] | [5] | [7] | [15]

CC[C@@H](C)[C@H]1O[C@]2(CC[C@@H]1C)C[C@@H]1C[C@@H](C/C=C(\C)[C@@H](O[C@H]3C[C@H](OC)[C@@H](O[C@H]4C[C@H](OC)[C@@H](O)[C@H](C)O4)[C@H](C)O3)[C@@H](C)/C=C/C=C3\CO[C@@H]4[C@H](O)C(C)=C[C@@H](C(=O)O1)[C@]34O)O2
inactive: [12]
active: [11] 0.117 µM | [14] 1.65 µM

CN(C)c1nc2c(Br)c(Br)c(Br)c(Br)c2[nH]1
inactive: [12] | [2] | [6] | [7] | [9] | [15] | [14]

CCCCCCCC/C=C\CCCCCCCC(=O)NCCO
active: [11] 2.94 µM | [14] 2.62 µM
not listed: [9] | [10] | [13] | [16]
inactive: all other assays above

Nc1ccn([C@@H]2O[C@H](CO)[C@@H](O)[C@@H]2O)c(=O)n1
inactive: [16] | [14]

Cc1ccc(O)c(N=Nc2ccccc2)n1
active: [15] 15.1 µM
not listed: [9] | [10] | [12]
inactive: all other assays above

Oc1cc2c(cc1O)CN(C(=S)NCCc1ccc(Cl)cc1)CCC2
active: [13] 3.55 µM
inactive: [1] | [2] | [3] | [4] | [5] | [7]

O=C1/C(=C/c2ccsc2)CC/C1=C\c1cccs1
inactive: [1] | [2] | [3] | [4] | [5] | [6] | [7]

CN(C)c1ccc(/C=C2\C(=O)Nc3ccccc32)cc1
inactive: [12] | [1] | [2] | [6] | [9]

Nc1ncnc2c1ncn2[C@@H]1O[C@H](COP(=O)(O)CP(=O)(O)OP(=O)(O)O)[C@@H](O)[C@H]1O
inactive: [1] | [2] | [3] | [4] | [5] | [7] | [8] | [9] | [15]

N#C/C(=C\c1ccc(O)c(O)c1)C(=O)NCc1ccccc1
active: [13] 8.91 µM | [15] 13.5 µM
inactive: [1] | [2] | [3] | [5] | [6] | [7] | [9] | [11]
